# Experimental data reported in PubChem BioAssay (NCATS).
# Results filed as inconclusive are left out. Where a call stands in place of a potency, no number is given. The source made the active and inactive calls. Calls follow the shape of the dose curve; as a rule, active = well fitted activation curve with a large enough effect; inconclusive = small, poorly fitted or top-dose-only effect; inactive = flat fitted curve, though single readings scatter.
# Target: Cellular tumor antigen p53 (Homo sapiens) (UniProt P04637)
# Sequence (P04637 whole entry, looked up): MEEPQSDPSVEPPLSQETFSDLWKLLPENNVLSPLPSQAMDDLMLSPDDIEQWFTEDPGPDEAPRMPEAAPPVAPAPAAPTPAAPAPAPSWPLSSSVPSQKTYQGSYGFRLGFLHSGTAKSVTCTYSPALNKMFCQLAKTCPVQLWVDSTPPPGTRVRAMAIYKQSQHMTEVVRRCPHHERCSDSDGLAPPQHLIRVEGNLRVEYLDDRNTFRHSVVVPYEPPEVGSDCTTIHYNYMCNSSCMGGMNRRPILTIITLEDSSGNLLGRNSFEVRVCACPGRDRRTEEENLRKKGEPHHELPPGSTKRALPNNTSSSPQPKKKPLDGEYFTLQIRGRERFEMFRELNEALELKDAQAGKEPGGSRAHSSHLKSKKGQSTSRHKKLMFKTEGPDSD
# Test: Primary qHTS for small molecule compounds that upregulate eGFP-tagged delta133p53alpha (in C-terminal) cells. (AID 2060324)
# Details: NCI-H358 delta133p53alpha-eGFP (C-terminal tag), GFP fluorescence imaging, 24 h; series mostly up to 57.5 µM
# Text: Assay Development and Screening Technology
# National Center for Advancing Translational Sciences (NCATS),
# National Institute of Health (NIH), Rockville, Maryland
# Cellular senescence (CS) is one of the hallmarks of aging and age-related diseases. Senescent cells are characterized by an irreversible growth arrest, an increase in senescence-associated beta-galactosidase (SA-beta-gal) activity and p16INK4a expression, an activation of the DNA damage response pathways, and the emergence of a senescence-associated secretory phenotype (SASP).
# Delta133p53alpha, a human/primate-specific p53 protein isoform, delays or inhibits the induction of CS and SASP in various types of human cells, including progeria-derived fibroblasts, primary normal astrocytes, and CD8+ T lymphocytes. Induction of delta133p53alpha with small molecule compounds may provide therapeutic opportunities for inhibition of senescence/SASP-associated pathologies in progeria syndromes, astrocyte-mediated neuroprotection in neurodegenerative diseases, and possibly prevention and treatment of a wider range of senescence- and aging-associated diseases.
# Here we report the development and validation of a cell-based quantitative high throughput screening (qHTS) assay in 1,536-well format. This qHTS assay uses the NCI-H358 cell line with doxycycline-inducible expression of enhanced green fluorescent protein (eGFP)-tagged delta133p53alpha, which allows efficient and highly quantitative measurement of the protein levels.
# PROTOCOL TABLE (as described by Inglese J, Shamu CE and Guy RK. 2007)
# SEQUENCE No. (e.g., 1, 2, 3, etc.); […] (e.g., Cells, Incubation, Reagent, etc.); VALUE; DESCRIPTION.
# 1; Cells; 4uL; 800 doxycycline treated cells / well in doxycycline-free media, 1536-well black, clear-bottom low base Aurora microplates.
# 2; Compounds; 23 nL; Kalypsis pin tool (Wako) equipped with 1536-well pin heads, 5-azacytidine positive control.
# 3; Incubation; 24 hr; 37C, 5% CO2; 95% relative humidity.
# 4; Aspiration; 1x; BioTek EL406 washer dispenser (Agilent).
# 5; Fixing; 3.5% paraformaldehyde, BioTek EL406 washer dispenser (Agilent).
# 6; Washing; 1x PBS; BioTek EL406 washer dispenser (Agilent).
# 7; Nuclei staining; 1:1000 dilution of Hoechst 33342 (Thermofisher), BioTek EL406 washer dispenser (Agilent).
# 8; Incubation; 20 min; in the dark at room temperature.
# 9; Washing; 2x, 1x PBS (ThermoFisher), BioTek EL406 washer dispenser (Agilent).
# 10; Reagent; 10 uL; 1x PBS per well, sealed with clear adhesive tape.
# 11; Detection; Fluorescence, Acumen eX3 laser scanning cytometer (STP Labtech), GFP filters […].
# NOTES (numbers refer to sequence numbers above).
# 1. NCI-H358 cells expressing eGFP-tagged delta133p53alpha were grown in T75 culture flasks and treated with doxycycline for 24h, at 10 ng/ml for eGFP-D133p53a cells (N-terminal cell) and 100 ng/ml for D133p53a-eGFP cells (C-terminal cells). Cells were trypsinized, counted using a Counted 3 Automated Cell Counter (Thermo Fisher), and diluted to a concentration of 200,000 cells/ml. A Multidrop Combi Reagent Dispenser (ThermoFisher) was used to dispense 800 cells/well in […] of doxycycline-free media, into 1536-well black/clear bottom low base plates (AuroraMicroplates).
# 2. After plating cells, 23 nl of compound library, DMSO vehicle control or positive control (5-azacytidine) were transferred by Pin Tool (Wako). The plate map layout was the same for each plate: (column 1) non-doxycycline treated cells + DMSO vehicle control; (column 2) doxycycline treated cells + DMSO vehicle control baseline; (column 3) doxycycline treated cells + positive control 57.5 uM final concentration 5-azacytidine; (column 4) doxycycline treated cells + serial dilution of 5-azacytidine, 16-point 1:2 titration spanning 1.8 nM to […] final concentration; (columns 5-48) doxycycline treated cells + titration of library compounds.
# 3. Cells were incubated at 37 °C, 5 % CO2, 95% RH with breathable metal lid for 24h.
# 4-10. […] […]
# Potency is read from the fitted curve at half-maximal effect.
row,SMILES,Potency
1,C[C@@]1(C2CCCC2)Cc2cc(OCC(=O)O)c(Cl)c(Cl)c2C1=O,inactive
2,C/C=C/CC(C)C(O)C1C(=O)NC(CC)C(=O)N(C)CC(=O)N(C)C(CC(C)C)C(=O)NC(C(C)C)C(=O)N(C)C(CC(C)C)C(=O)NC(C)C(=O)NC(C)C(=O)N(C)C(CC(C)C)C(=O)N(C)C(CC(C)C)C(=O)N(C)C(C(C)C)C(=O)N1C (stereo not given),inactive
3,COc1cc2c(CCNC(C)=O)c[nH]c2cc1Cl,inactive
4,CC(C)NCC(O)COc1ccc(COCCOC(C)C)cc1 (stereo not given),inactive
5,O=Nc1c(-c2c(O)[nH]c3cc(Br)ccc23)[nH]c2ccccc12,inactive
6,CC(C(O)c1ccc(O)cc1)N1CCC(Cc2ccccc2)CC1 (stereo not given),inactive
7,CO[C@@]1(NC(=O)CSCC#N)C(=O)N2C(C(=O)O)=C(CSc3nnnn3C)CS[C@@H]21,inactive
8,O=C(O)C1CCCNC1 (stereo not given),inactive
9,COc1ccc(C(=O)NCc2cccnc2)cc1C(=O)NCc1cccnc1,inactive
10,OC[C@H]1O[C@@H](n2cnc3cncnc32)[C@H](O)[C@@H]1O,inactive
11,Nc1nc2[nH]c(=O)cnc2c(=O)[nH]1,inactive
12,CC(C)(C)NCC(O)c1cc(O)cc(O)c1 (stereo not given),inactive
13,C[C@H](CS)C(=O)N1CCC[C@H]1C(=O)O,inactive
14,CCN(CC)CCNC(=O)c1cc(S(C)(=O)=O)ccc1OC,inactive
15,CCOC(=O)C(C)(C)Oc1ccc(Cl)cc1,inactive
16,CC(=O)/C(C)=N/O,inactive
17,Oc1cc2c(cc1O)C(c1ccccc1)CNCC2 (stereo not given),inactive
18,O=c1[nH]cc(F)c(=O)[nH]1,inactive
19,CC(C)c1cccc(C(C)C)c1N1C(=O)c2ccc(O)cc2C1=O,inactive
20,CCC(C)N(C)C(=O)c1cc2ccccc2c(-c2ccccc2Cl)n1 (stereo not given),inactive

row,SMILES,Potency
1,C[C@]12C=CC(=O)C=C1CC[C@H]1[C@@H]3C[C@@H](O)[C@](O)(C(=O)CO)[C@@]3(C)C[C@H](O)[C@@]12F,inactive
2,N[C@H](CO)C(=O)O,inactive
3,CNC1(C)C2CCC(C2)C1(C)C (stereo not given),inactive
4,CCCCCCN(CCCCCC)C(=O)Cc1c(-c2ccc(F)cc2)[nH]c2ccccc12,inactive
5,N[C@H](CCCP(=O)(O)O)C(=O)O,inactive
6,O=C(O)CCCC[C@@H]1CCSS1,inactive
7,O=[N+]([O-])c1ccc(CNc2nc(NCc3cccc(C(F)(F)F)c3)nc3nc[nH]c23)cc1,inactive
8,CCCCc1ncc(/C=C(\Cc2cccs2)C(=O)O)n1Cc1ccc(C(=O)O)cc1,inactive
9,Clc1cccc(Cl)c1NC1=NCCN1,inactive
10,COc1ccc(CCN(C)CCCC(C#N)(c2ccc(OC)c(OC)c2)C(C)C)cc1OC (stereo not given),inactive
11,C=C(C)C1CC=C(C(=O)O)CC1 (stereo not given),inactive
12,N#C/C(=C\c1ccc(O)c(O)c1)C(=O)NCCCNC(=O)/C(C#N)=C/c1ccc(O)c(O)c1,inactive
13,CSc1ccc2c(c1)C(N1CCN(C)CC1)Cc1ccccc1S2 (stereo not given),inactive
14,COc1ccccc1N1CCN(CCN(C(=O)c2ccc(F)cc2)c2ccccn2)CC1,inactive
15,CCOC(=O)Nc1ccc(NCc2ccc(F)cc2)nc1N,13.5 µM (active)
16,CNC(=O)[C@H]1O[C@@H](n2cnc3c(NCc4cccc(I)c4)ncnc32)[C@H](O)[C@@H]1O,inactive
17,O=P(O)(O)C(Cl)(Cl)P(=O)(O)O,inactive
18,CCOC(=O)c1ncn2c1CN(C)C(=O)c1cc(F)ccc1-2,inactive
19,O=C(NCCN1CCOCC1)c1ccc(Cl)cc1,inactive
20,OC[C@H]1O[C@@H](n2cnc3c(NC4CCCC4)ncnc32)[C@H](O)[C@@H]1O,inactive
